Paper PMC5540273 (PLoS ONE, 2017)

Assays:
Details in all cases: concentration: 1 μM, replicates: in singlicate; n = 1
CHEK1 = test system: CHEK1
CHEK2 = test system: CHEK2
CIT = test system: CIT
CLK1 = test system: CLK1
CLK2 = test system: CLK2
CLK3 = test system: CLK3
CLK4 = test system: CLK4
CSF1R-autoinhibited = test system: CSF1R-autoinhibited
CSF1R = test system: CSF1R
CSK = test system: CSK
CSNK1A1L = test system: CSNK1A1L
CSNK1A1 = test system: CSNK1A1
CSNK1D = test system: CSNK1D
CSNK1E = test system: CSNK1E
CSNK1G1 = test system: CSNK1G1
CSNK1G2 = test system: CSNK1G2
CSNK1G3 = test system: CSNK1G3
CSNK2A1 = test system: CSNK2A1
CSNK2A2 = test system: CSNK2A2
CTK = test system: T1, CTK
T1 construct: gene MATK
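Also: KINOMEscan kinase panel screen.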

| SMILES | %Inh (CHEK1) | %Inh (CHEK2) | %Inh (CIT) | %Inh (CLK1) | %Inh (CLK2) | %Inh (CLK3) | %Inh (CLK4) | %Inh (CSF1R-autoinhibited) | %Inh (CSF1R) | %Inh (CSK) | %Inh (CSNK1A1L) | %Inh (CSNK1A1) | %Inh (CSNK1D) | %Inh (CSNK1E) | %Inh (CSNK1G1) | %Inh (CSNK1G2) | %Inh (CSNK1G3) | %Inh (CSNK2A1) | %Inh (CSNK2A2) | %Inh (CTK) |
| --- | --- | --- | --- | --- | --- | --- | --- | --- | --- | --- | --- | --- | --- | --- | --- | --- | --- | --- | --- | --- |
| COc1ccc(Nc2nccc(N3CCC(NC(=O)Nc4cc(C)ccc4C)C3)n2)cc1 (centres unmarked) [GSK1379741] | 0% | 0% | 5% | 14% | 0% | 0% | 0% | 0% | 4% | 0% | 2% | 0% | 0% | 12% | 0% | 0% | 14% | 0% | 0% | 0% |
| NCC(NC(=O)c1cc(-c2cn[nH]c2)c(-c2ccnc3[nH]ccc23)s1)c1ccccc1.O=C(O)C(F)(F)F.O=C(O)C(F)(F)F (centres unmarked) [GSK1325775] | 37% | 86% | 96.6% | 74% | 68% | 70% | 66% | 0% | 26% | 10% | 87% | 93.3% | 91.9% | 99.4% | 55% | 90% | 81% | 15% | 33% | 0% |
| O=C(NCCNc1ccnc(Nc2ccc(F)cc2)n1)c1cc2ccccc2s1 [GSK1379874] | 2% | 0% | 22% | 29% | 0% | 26% | 37% | 8% | 0% | 0% | 9% | 0% | 0% | 37% | 0% | 0% | 21% | 7% | 19% | 52% |
| Cc1ccc(NC(=O)c2ccnc(N3CCN(C)CC3)c2)cc1-c1ccc(C(=O)NCC2CC2)cc1 [GW775604] | 0% | 15% | 0% | 0% | 0% | 0% | 0% | 0% | 22% | 0% | 0% | 0% | 0% | 24% | 0% | 0% | 0% | 0% | 7% | 0% |
| Cc1cccc(Cn2ccn3c(=O)cc(N4CCOCC4)nc23)c1 [GSK2297542] | 13% | 4% | 23% | 50% | 20% | 58% | 45% | 8% | 11% | 55% | 18% | 19% | 48% | 55% | 27% | 16% | 25% | 2% | 22% | 0% |
| Cc1cccc(-c2nc(Nc3ccc4ncsc4c3)c3ccccc3n2)n1 [GW867588] | 0% | 7% | 13% | 1% | 9% | 0% | 0% | 4% | 0% | 3% | 0% | 0% | 0% | 6% | 0% | 0% | 0% | 0% | 18% | 0% |
| Cn1cc(-c2ccc3c(c2)CCN3C(=O)Cc2ccccc2Cl)c2c(N)ncnc21 [GSK2608885] | 35% | 4% | 65% | 25% | 0% | 1% | 0% | 0% | 99.8% | 97.6% | 0% | 0% | 11% | 87% | 25% | 3% | 20% | 0% | 8% | 18% |
| Fc1ccc(-c2ncn(CCCN3CCOCC3)c2-c2cccnc2)cc1 [SB-211743] | 0% | 0% | 0% | 24% | 0% | 11% | 2% | 0% | 0% | 0% | 0% | 22% | 4% | 24% | 0% | 0% | 17% | 0% | 0% | 32% |
| CN(C1=C(c2ccccc2)C(=O)NC1=O)c1ccccc1 [SB-334860] | 0% | 16% | 37% | 24% | 12% | 0% | 6% | 0% | 18% | 6% | 0% | 0% | 19% | 17% | 7% | 0% | 22% | 1% | 21% | 0% |
| CN1c2ccc(NCc3ccc(F)cc3)cc2-c2c(cnn2C)S1(=O)=O | 0% | 0% | 0% | 0% | 0% | 0% | 0% | 1% | 0% | 0% | 0% | 0% | 2% | 3% | 0% | 0% | 0% | 0% | 0% | 0% |
